RAD54 inh = inhibitors of human RAD54 branch migration, primary screen, biochemical, fluorescence, single point; 360,000 compounds, 0.14% hits; inhibition, % at 10.4 µM; DNA repair and recombination protein RAD54-like (Homo sapiens), Q92698; RAD54 Holliday junction branch migration, FAM/BHQ fluorescence;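 active means mean normalized replicate activity at least 40 and at least half of replicates scoring 40 or more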;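 further: 0% = median of neutral control wells and 100% = median of positive control wells; inhibitors cause a drop in the FAM fluorescence signal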
Target sequence (Q92698 whole entry, looked up): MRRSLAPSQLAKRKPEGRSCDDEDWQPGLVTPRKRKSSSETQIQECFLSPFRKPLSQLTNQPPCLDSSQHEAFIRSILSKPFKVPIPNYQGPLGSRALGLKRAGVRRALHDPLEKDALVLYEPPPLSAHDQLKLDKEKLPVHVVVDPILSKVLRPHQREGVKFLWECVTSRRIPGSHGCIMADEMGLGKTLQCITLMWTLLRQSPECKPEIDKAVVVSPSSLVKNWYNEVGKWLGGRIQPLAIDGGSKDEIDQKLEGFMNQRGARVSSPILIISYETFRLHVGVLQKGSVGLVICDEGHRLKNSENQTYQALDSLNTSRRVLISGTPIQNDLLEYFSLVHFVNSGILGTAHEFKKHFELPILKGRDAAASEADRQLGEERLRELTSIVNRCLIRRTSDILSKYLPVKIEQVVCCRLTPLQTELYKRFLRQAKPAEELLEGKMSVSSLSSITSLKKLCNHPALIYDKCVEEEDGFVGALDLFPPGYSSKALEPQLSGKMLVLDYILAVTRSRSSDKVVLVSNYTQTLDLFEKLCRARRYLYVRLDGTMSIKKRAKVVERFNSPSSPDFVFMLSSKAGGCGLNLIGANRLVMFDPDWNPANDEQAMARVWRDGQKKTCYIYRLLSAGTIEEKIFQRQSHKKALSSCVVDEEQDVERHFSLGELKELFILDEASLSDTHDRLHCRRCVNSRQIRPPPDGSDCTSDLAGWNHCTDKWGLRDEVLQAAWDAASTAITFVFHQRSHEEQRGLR
GSIS activator = GLuc luminescence reporter in INS-1E cells, primary screen for activators of glucose-dependent secretion of insulin; INS-1E GLuc reporter insulin secretion, 2-3 h; activation, % at 16.6 µM; 370,000 compounds, 0.61% hits; AID 743287, 2014;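 active means lowest replicate activation of at least 40%, so every replicate reaches that level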;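 further: 0% = median of neutral control wells and 100% = median of IBMX positive control wells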
ERAP1 inh = human ERAP1 aminopeptidase inhibitors, primary screen, biochemical, single point, plate reader; Endoplasmic reticulum aminopeptidase 1 (Homo sapiens), Q9NZ08; recombinant ERAP1, Leu-AMC fluorescence, 60 min; inhibition, % at 10.7 µM; 340,000 compounds, 0.15% hits; AID 652197, 2013;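 active means mean replicate inhibition of at least 30%, or all replicates individually reaching that 30% level; inactive means mean below 30% and not every replicate reaching it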;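 further: 0% = neutral control wells and 100% = L-leucinethiol positive control wells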
PGC1a acetyl inh = inhibitors of PGC1a acetylation signal, primary screen, cell-based, U2OS, AlphaScreen, inhibitor mode | AlphaScreen anti-acetyl-lysine; with virally co-expressed GCN5 acetyltransferase | inhibition, % at 15.6 µM | 350,000 compounds, 0.17% hits | AID 651687, 2012;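 active means every replicate shows inhibition of at least 40%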;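 further: 0% = neutral control wells and 100% = positive control wells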
RAD52 inh = RAD52 DNA annealing inhibitors, primary screen, biochemical, FRET, single point, set 2; inhibition, % at 18.7 µM; 360,000 compounds, 0.46% hits; recombinant RAD52 DNA annealing, FRET fluorescence;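 active means every replicate showing at least 50% inhibition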
AF4-AF9 inh = inhibitors of AF4 peptide binding to AF9, primary screen, biochemical, AlphaScreen, biotin-AF4 peptide, FLAG-AF9, single point. 350,000 compounds, 0.47% hits. inhibition, % at 10 µM. Protein AF-9 (Homo sapiens), P42568;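 active means every replicate reaching a set inhibition limit, whatever the replicate mean, cut at about 25% in these data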;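 further: 0% = plate neutral control median and 100% = total signal loss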
An asterisk follows results filed as active; ? = inconclusive; · = no result shown; ! = repeats disagree. The list is not random: actives were taken first. Their share in the collection is about 1.4%.

SMILES	RAD54 inh	GSIS activator	ERAP1 inh	PGC1a acetyl inh	RAD52 inh	AF4-AF9 inh
N#C/C(=C\c1c(N2CCN(c3ccccc3)CC2)nc2ccccn2c1=O)C(N)=O	1	11	-46	·	-20	3
CNC[C@H]1Oc2ccc(N(S(C)(=O)=O)S(C)(=O)=O)cc2C(=O)N(C)C[C@@H]1C	·	5	·	·	·	·
COc1ccc2c3c(n(C)c2c1)[C@@H](CO)N(C(C)=O)CC31CN(Cc2ccccc2OC)C1	·	7	-2	0	20	-1
CCc1ccc(N2C(=O)C(Cl)=C(N3CCOCC3)C2=O)cc1	·	-15	2	·	-22	-2
COC1=C(Nc2ccccc2)C(=O)c2ccccc2C1=O	·	-4	·	·	·	·
O=C(C[C@@H]1CC[C@H]2[C@@H](COC[C@H](O)CN2Cc2ccc(Oc3ccccc3)cc2)O1)N1CCc2ccccc2C1	9	·	·	-19	·	·
CC(C)Nc1nc(Nc2ccc(C(N)=O)cc2)c2sccc2n1	14	70*	1	-4	11	-1
CN(CC(=O)Nc1ccccc1C(F)(F)F)C(=O)CSc1nnnn1C	-7	1	3	-3	-4	-12
CC[C@H](C)[C@@H]1NC(=O)[C@@H](CC(C)C)NC(=O)[C@H](C(C)C)NC(=O)[C@H]2CSSC[C@H](NC1=O)C(=O)N2	9	7	3	72*	-17	-3
CCN(C(=O)CSc1ncccn1)c1cccc2ccccc12	-4	48*	-1	-1	-19	0
O=C(c1ccc(S(=O)(=O)Cc2cc(F)ccc2F)c([N+](=O)[O-])c1)N1CCCC1	-2	76*	0	-37	-12	-1
Cc1ccc(NC(=O)CC2NCCNC2=O)cc1 (stereo not drawn)	-9	·	·	15	·	·
Cc1ccc(NC(=O)c2sc(N)nc2-c2ccc([N+](=O)[O-])cc2)cc1C	16	-9	2	-12	-4	2
Fc1ccc(-c2ccc(C3[C@@H]4CN(Cc5cccc(F)c5)C[C@H]3N4)cc2)cc1 (stereo partly drawn)	·	376*!	-1	18	94*!	?
COc1cccc(C2=NCCc3cc4c(cc32)OCO4)c1OC	3	6	·	-5	·	·
COc1ccc(N2CCN(CC(=O)c3ccccc3)CC2)cc1	-5	5	0	8	-14	31*
C[C@@H]1CN([C@@H](C)CO)C(=O)Cc2cc(NS(=O)(=O)c3cccs3)ccc2O[C@H]1CN(C)Cc1ccc(Cl)c(Cl)c1	-2	-21	0	10	51*	6
CC1OC2CC(=O)OC2C2=C1C(=O)c1c(O)cccc1C2=O (stereo not drawn)	4	8	21	78*	-14	-10
COc1ccc(OCC(=O)Nc2cccc(NC(=O)c3ccco3)c2)cc1	·	0	0	-6	-23	-1
CN(C)CCNC(=O)/C(=C/c1ccc(-c2ccc(Cl)cc2)o1)NC(=O)c1ccccc1	25	32	·	4	·	·
C[C@@H](NC(=O)[C@H]1[C@H](CO)[C@H]2Cn3c(ccc(-c4cccc(F)c4)c3=O)[C@H]2N1C)c1ccccc1	·	-6	4	·	3	-2
Cc1ccc(-c2ccc(C(=O)O)o2)cc1Cl	13	29	-1	6	-12	27*
CN1CCN(/N=C/c2ccc(-c3ccc([N+](=O)[O-])cc3Cl)o2)CC1	·	3	6	6	1	36*
CC(C)NC(=O)N(C)C[C@H]1Oc2ccc(NS(C)(=O)=O)cc2CC(=O)N(C)C[C@H]1C	·	10	·	·	·	·
CCCNC(=O)N1CC2(CN(Cc3ccc(OC)cc3)C2)c2c(n(C)c3cc(OC)ccc23)[C@H]1CO	·	-11	·	-25	·	36*
SMILES	RAD54 inh	GSIS activator	ERAP1 inh	PGC1a acetyl inh	RAD52 inh	AF4-AF9 inh
CNc1nc(OCC#N)nc(N2CCCCC2)n1	·	44*	-1	·	-17	-3
CC(=O)N(C)C[C@H]1Oc2c(NS(C)(=O)=O)cccc2C(=O)N(C)C[C@@H]1C	·	10	·	·	·	·
COc1ccc(CCN2C(=O)CC(Cc3ccccc3)C2=O)cc1OC (stereo not drawn)	·	70*	-4	-4	-3	1
N#C/C(=C\c1c(N2CCCCCC2)nc2ccccn2c1=O)C(N)=O	-1	40*	-21	4	-12	5
CC(=O)N(C)C[C@H]1Oc2cc(-c3ccccc3F)ccc2S(=O)(=O)N([C@@H](C)CO)C[C@@H]1C	-2	8	2	1	8	-1
CCOC(=O)N1CCC(N2Cc3cccc(C(=O)Nc4ccc(N(CC)CC)cc4C)c3C2=O)CC1	2	-9	0	·	-30	43*
C[C@@H]1CCCCO[C@@H](CN(C)C)[C@H](C)CN([C@H](C)CO)C(=O)c2cc(NC(=O)Nc3ccc(C(F)(F)F)cc3)ccc2O1	4	14	1	-3	50*	7
COc1cccc(C(=O)Nc2nnc(-c3cccs3)o2)c1	-2	10	7	8	-20	45*
COc1ccc(-c2nc(C(=O)O)cs2)cc1OC	·	71*	2	-5	-11	1
COc1cc2c(cc1OC)-c1cc(NC3CCCCCCC3)nc(=O)n1CC2	39	·	·	-20	·	·
Cc1noc(C)c1NC(=O)N1C[C@@H](O)COC[C@@H]2O[C@@H](CC(=O)N[C@@H]3CCN(Cc4ccccc4)C3)CC[C@H]21	·	5	·	·	·	·
COCCOC(=O)N1C(=O)[C@@]2(c3cc(C#CC4(O)CCCCCC4)ccc31)[C@H](c1ccc(OCCO)cc1)N1[C@H](c3ccccc3)[C@H](c3ccccc3)OC(=O)[C@H]1[C@@H]2C(=O)N1CCN(c2ncccn2)CC1	·	·	-1	·	7	-2
CC(C)c1ccc(NC(=O)C(c2ccc3c(c2)OCO3)N2CCCCC2)cc1 (stereo not drawn)	-4	·	-4	-3	-17	1
CN(C)c1ccc(N=Cc2cccn2C)cc1	9	-9	0	·	15	50*
O=C(O)C1C2CC3OC(=O)C1C3C2 (stereo not drawn)	-11	13	0	62*	-5	2
Cc1noc(C)c1S(=O)(=O)Nc1ccc2c(c1)C(=O)N([C@H](C)CO)C[C@H](C)[C@@H](CN(C)S(=O)(=O)c1c(C)noc1C)O2	·	10	·	·	·	·

Screening data (PubChem)
